# Measurements from PubChem BioAssay (NCI).
# This is part of a sample that, as a whole, favours compounds with a hit. Of some 83,000 tested, about 20% had one in any assay.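 48-hour exposure, single concentration, 96-well plates; percent growth endpoint where 0 means no net growth. Active: below 10.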 Active and inactive are the calls of the source.
# Test system: KM12 colon
# Experiment: NCI-60 one-dose screen, 48 h (100 = growth as untreated, 0 = no growth, -100 = all killed)
# Conditions: 10 µM unless noted
row,SMILES,growth
1,CCN(CC)C(=O)O/N=C(/C)c1ccccc1,102% (inactive)
2,C=C1C(=O)O[C@H]2[C@H]1CC/C(COC(=O)NCc1ccc(Cn3c(=O)sn(CCCl)c3=O)cc1)=C\CC[C@@]1(C)O[C@@H]21,95.2% (inactive)
3,COc1ccc2c(c1)sc1nc(-c3ccccc3)c(-c3cccc4ccccc34)n12,15.7% (inactive)
4,c1ccc(-c2nnn(-c3ccccc3)n2)cc1,107% (inactive)
5,CC(C)N(C(=S)SSC(=S)N(C(C)C)C(C)C)C(C)C,108% (inactive)
6,Cc1ccc2c(C)c3c(ccc4ccccc43)c[n+]2c1,28.6% (inactive)
7,O=C(N/N=C/c1ccc([N+](=O)[O-])cc1)c1ccccc1Nc1ccnc(C(F)(F)F)c1,87.1% (inactive)
8,CC(C)CC1NC(=O)C(CC(C)C)N(CO)C1=O (centres undefined),110% (inactive)
9,Cc1ccccc1C1CC(=O)c2ccccc2C1C (centres undefined),107% (inactive)
10,O=C1/C(=C/N2N=C(c3ccc(Cl)cc3)CC2c2ccccc2O)SC(=S)N1c1cccc(C(F)(F)F)c1 (centres undefined),38% (inactive)
11,CN(C)CC(=O)c1ccc2cc(Br)c3ccccc3c2c1,63.7% (inactive)
12,CCN(C(=O)CCl)C(C)(C)C(SSSC(c1ccc(Cl)cc1)C(C)(C)N(CC)C(=O)CCl)c1ccc(Cl)cc1 (centres undefined),85.6% (inactive)
13,COc1ccc(NC(=O)Cn2c(=O)sc3c(-c4ccc(Cl)cc4)cc(-c4ccc(Cl)cc4)nc32)cc1,99.7% (inactive)
14,COc1cccc(/C=N\Nc2ccc([N+](=O)[O-])cn2)c1O,78.4% (inactive)
15,CCN(CC)CC(=O)Nc1c(C)cc(C(=O)NN)cc1C,98.9% (inactive)
16,CCCC(CCC)(C(N)=O)C(=O)O,106% (inactive)
17,COc1cnc2c(c1)C(=O)c1c-2n(CCCNC(C)C)c(=O)c2cc(Cl)ccc12,-71.7% (active)
18,Cc1nn(-c2cccc(Cl)c2)c(C)c1N=Nc1ccc(Br)cc1,100% (inactive)
19,CCCCCCCCCCCCNC(=O)N[C@H](C(=O)N[C@H]1/C=C/OCCNC(=O)/C=C/[C@H](C(C)C)NC1=O)C(C)C,71.5% (inactive)
20,Cc1ccc(C(CN(C)C)C(=O)c2ccccc2)cc1 (centres undefined),33.9% (inactive)

row,SMILES,growth
1,CCCCCCCCCCCCCCCCCC(=O)[O][Sn]([CH2]CCC)([CH2]CCC)[CH2]CCC,-96.2% (active)
2,Cc1c2c(cc3c1[nH]c1ccccc13)C=NCC2,87% (inactive)
3,COc1ccc(C(=O)C(CN(C)C)c2ccc(OC)cc2)cc1 (centres undefined),78% (inactive)
4,CC(=O)O[C@H]1CC[C@]2(C)[C@H]3CC=C4[C@@H]5CC(C)(C)CC[C@]5(C(=O)OCC(COC(=O)C(Cl)Cl)(COC(=O)C(Cl)Cl)NC(=O)C(Cl)Cl)CC[C@@]4(C)[C@]3(C)CC[C@H]2C1(C)C,52.2% (inactive)
5,COc1ccc2c(c1)C1=NN(C(=O)CO)[C@H](c3ccc(OC(F)(F)F)cc3)[C@@H]1CC2,102% (inactive)
6,COc1ccc(Cl)cc1Nc1nc(C(F)(F)F)ccc1C(=O)NN,38.6% (inactive)
7,CC(C)c1cccc(C#N)c1,111% (inactive)
8,COc1ccc2nc3ccccc3c(NCc3ccc(C)cc3)c2c1,37.3% (inactive)
9,CS(=O)(=O)c1ccc(C(=O)N/N=C/c2ccccc2Cl)cc1,100% (inactive)
10,CC(C)(C)c1ccc(C(=O)Nc2sc3cc(O)ccc3c2C(N)=O)cc1,34.6% (inactive)
11,COc1cc(/C=C\c2cc(/C=C\c3ccc(O)c(OC)c3)n(C(=O)Nc3ccc(C(F)(F)F)cc3)n2)ccc1O,41.4% (inactive)
12,CCOC(=O)c1cc(N)nc2ccccc12,98.4% (inactive)
13,CCSCC1CC(O)(c2ccccc2)C(c2ccccc2)C(c2ccc(F)cc2)O1 (centres undefined),-9.64% (active)
14,CN1C2CCC1/C(=C\c1ccc(Cl)cc1)C(=O)/C2=C/c1ccc(Cl)cc1,54.3% (inactive)
15,CCOC(=O)C1=C(C)NC(=S)NC1c1ccccc1 (centres undefined),101% (inactive)
16,C=C1C(=O)O[C@H]2[C@H]1CC/C(COC(=O)N[C@@H](Cc1c[nH]c3ccccc13)C(=O)OC)=C\CC[C@@]1(C)O[C@@H]21,74.6% (inactive)
17,Cc1nc(N)nc2c1CCC(Nc1ccccc1)S2 (centres undefined),110% (inactive)
18,COc1cc(OC)c2sc(-c3ccc(-n4cncc4-c4ccc(OC)c(N)c4)cc3)nc2c1,77.7% (inactive)
19,COc1cc(OC)cc(-c2ccc(-c3ccc(C(=N)N)s3)s2)c1,-73.3% (active)
